{
  "source": "PubChem BioAssay AID1851",
  "about": "(National Center for Advancing Translational Sciences (NCATS), 2009)",
  "note": "Among all 16,000 compounds or so, about 5,800 (36%) were called active. Not shown: some 23% with an inconclusive outcome. Calls come from the whole dose curve; as a rule, active = well fitted curve in the direction sought with a large enough effect; inconclusive = small, poorly fitted or top-dose-only effect, or effect the other way; inactive = no such curve, though single readings can be large or run the other way. Some of the results follow. % is set by controls: 0 for no effect and ±100 for the full control effect.",
  "data": [
    {"target": "Cytochrome P450 2C19 (Homo sapiens) (UniProt P33261)", "sequence (P33261 whole entry, looked up)": "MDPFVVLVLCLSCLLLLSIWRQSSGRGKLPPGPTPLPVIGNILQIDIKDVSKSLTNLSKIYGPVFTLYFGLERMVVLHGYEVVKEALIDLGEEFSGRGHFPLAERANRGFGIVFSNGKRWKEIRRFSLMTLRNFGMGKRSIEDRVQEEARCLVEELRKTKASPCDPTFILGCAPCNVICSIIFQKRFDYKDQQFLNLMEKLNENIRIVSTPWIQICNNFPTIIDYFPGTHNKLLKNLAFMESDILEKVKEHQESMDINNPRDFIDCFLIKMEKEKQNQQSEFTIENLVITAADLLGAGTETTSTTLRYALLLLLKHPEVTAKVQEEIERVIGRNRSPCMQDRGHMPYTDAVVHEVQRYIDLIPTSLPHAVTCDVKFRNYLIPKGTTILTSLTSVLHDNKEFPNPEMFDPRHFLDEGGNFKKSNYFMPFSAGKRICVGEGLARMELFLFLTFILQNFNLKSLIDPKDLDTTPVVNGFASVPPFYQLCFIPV", "test": "Cytochrome panel assay with activity outcomes", "settings": "recombinant CYP, pro-luciferin dealkylation, luminescence, p450-cyp2c19; series mostly up to 57.1 µM; activity, negative = inhibition: at the top concentration", "values": [
      {"compound": "COc1ccc2c(c1OC)C(=O)N(C(C)C(=O)O)C2=O", "note": "(stereo not drawn)", "activity, negative = inhibition": "-21.8% (inactive)"},
      {"compound": "O=C(C[n+]1cccc(NC(=O)c2ccccc2)c1)c1ccc(NC(=O)c2ccccc2)cc1", "AC50": "39.8 µM (active)"},
      {"compound": "O=C(NC1CCCC1)c1cccnc1N1CCCCCC1", "AC50": "8.91 µM (active)"},
      {"compound": "CC(=O)Nc1ccc(C(=O)NNC(=O)CCc2ccccc2)cc1", "activity, negative = inhibition": "-11.5% (inactive)"},
      {"compound": "CON(c1nc(N(C)C)nc(N(C)C)n1)S(=O)(=O)c1ccccc1Cl", "AC50": "4.47 µM (active)"},
      {"compound": "C=CCNC(=O)c1onc(CSc2ccc(F)cc2)c1C(=O)O", "AC50": "5.62 µM (active)"},
      {"compound": "COC(=O)c1ccc(N2CCN(c3ccccc3)CC2)c(NC(=O)C2CC2)c1", "activity, negative = inhibition": "-20.9% (inactive)"},
      {"compound": "CCCCC[C@H](O)c1cccc(OCc2ccc3ccccc3n2)c1", "AC50": "6.31 µM (active)"},
      {"compound": "O=[N+]([O-])c1ccc(/C=N/n2c(COc3ccccc3)n[nH]c2=S)cc1", "AC50": "11.2 µM (active)"},
      {"compound": "CCc1ccccc1NC(=O)C(C)n1nc([N+](=O)[O-])c(Br)c1C", "note": "(stereo not drawn)", "AC50": "2.51 µM (active)"},
      {"compound": "COc1ccc(-c2nnn(CC(=O)N(CC(=O)NCCC(C)C)Cc3cccs3)n2)cc1OC", "AC50": "1.12 µM (active)"},
      {"compound": "COc1ccc(Oc2ncc3nc(-c4ccc(F)cc4)c(=O)n(Cc4cccs4)c3n2)cc1", "activity, negative = inhibition": "-32% (inactive)"},
      {"compound": "COCC(=O)N1CCC[C@@]2(CCN(Cc3ccccc3OC)C2)C1", "activity, negative = inhibition": "17.9% (inactive)"},
      {"compound": "COCC(=O)N1CCC2(CCN(Cc3ccccc3OC)CC2)CC1", "activity, negative = inhibition": "15.4% (inactive)"},
      {"compound": "CS(=O)(=O)Nc1cccc(-c2ccc3ncnc(NCCN4CCOCC4)c3c2)c1", "activity, negative = inhibition": "-39.7% (inactive)"},
      {"compound": "CC(=O)COC(=O)CCc1nc2ccccc2[nH]c1=O", "AC50": "11.2 µM (active)"},
      {"compound": "Cc1ccc(CNC(=O)CCc2c(C)nc3ncnn3c2C)cc1", "activity, negative = inhibition": "-21.9% (inactive)"},
      {"compound": "Clc1ccccc1-c1cc(NCc2ccccc2)ncn1", "AC50": "7.94 µM (active)"},
      {"compound": "O=C(Nc1ccccc1)OCc1cc(-c2ccc(Cl)cc2)on1", "AC50": "2 µM (active)"},
      {"compound": "O=C(c1cnccn1)N1CCC2(CC1)CN(C(c1ccccc1)c1ccccc1)C2", "activity, negative = inhibition": "-22.3% (inactive)"},
      {"compound": "CCCn1c(CC)nc([N+](=O)[O-])c1S(=O)(=O)c1ccccc1", "AC50": "14.1 µM (active)"},
      {"compound": "CN(C)CCCO[C@H]1[C@@H]2OC(C)(C)O[C@@H]2O[C@@H]1[C@H](O)CO", "activity, negative = inhibition": "-7.77% [at 25.6 µM] (inactive)"},
      {"compound": "O=C(O)[C@H]1CCCN(CCC=C(c2ccccc2)c2ccccc2)C1", "activity, negative = inhibition": "37% (inactive)"},
      {"compound": "Cc1cc(C)n2nc(SCc3cc(=O)oc4ccc5ccccc5c34)nc2n1", "AC50": "8.91 µM (active)"},
      {"compound": "COC(=O)c1ccccc1NC(=O)c1cc2nc(C3CC3)cc(C(F)(F)F)n2n1", "activity, negative = inhibition": "-7.71% (inactive)"},
      {"compound": "N/C(=N\\O)c1cn([C@@H]2O[C@@H](CO)[C@H](O)[C@@H]2O)c2ncnc(NO)c12", "activity, negative = inhibition": "14.4% [at 11.4 µM] (inactive)"},
      {"compound": "COc1ccc(C(=O)Oc2cc(/C=N/NS(=O)(=O)c3ccc(C)cc3)ccc2OC)cc1", "AC50": "1.78 µM (active)"},
      {"compound": "O=[N+]([O-])c1ccc2nc(-c3ccc(Cl)cc3)n(OCc3ccccc3)c2c1", "activity, negative = inhibition": "20.2% (inactive)"},
      {"compound": "Cc1ccc(S(=O)(=O)Nc2cc(=O)[nH]c3c2CCC3)cc1", "AC50": "0.631 µM (active)"},
      {"compound": "COc1cc(/C=N/NC(N)=O)c(Br)cc1OCC(=O)Nc1ccccc1C", "AC50": "11.2 µM (active)"},
      {"compound": "Cc1[nH]nc(N2CCCCCC2)c1[N+](=O)[O-]", "AC50": "6.31 µM (active)"},
      {"compound": "CC(C)CN1CC[C@@]2(CCCN(S(=O)(=O)c3ccccc3)C2)C1", "activity, negative = inhibition": "-20.8% (inactive)"},
      {"compound": "Cc1ncn(-c2ccccc2O)c1C", "activity, negative = inhibition": "-11% [at 11.4 µM] (inactive)"},
      {"compound": "CC(=O)Nc1ccc(OCC(O)Cn2cnc3ccccc32)cc1", "note": "(stereo not drawn)", "AC50": "22.4 µM (active)"},
      {"compound": "COc1cccc(Nc2ncc3nc(-c4ccccc4)c(=O)n(C)c3n2)c1", "activity, negative = inhibition": "-4.11% (inactive)"},
      {"compound": "COc1ccc(-c2nc(C(=O)N3CCN(C)CC3)sc2-c2ccc(OC)cc2)cc1", "AC50": "inactive"},
      {"compound": "O=C(NC1CCCC1)C(c1ccsc1)N(Cc1ccccc1)C(=O)Cc1cccs1", "note": "(stereo not drawn)", "AC50": "5.01 µM (active)"},
      {"compound": "COc1cccc(C(=O)N2N=C(c3cccc(OC)c3)CC2(O)C(F)(F)F)c1", "note": "(stereo not drawn)", "AC50": "0.794 µM (active)"},
      {"compound": "CCCC[C@@H]1C[C@H]1C(NC(=O)c1ccco1)c1ccccc1", "note": "(stereo partly drawn)", "AC50": "1.26 µM (active)"},
      {"compound": "CC(=O)Nc1ccc(C2=NN(CC#N)C(=O)SC2)cc1", "activity, negative = inhibition": "-35.8% (inactive)"},
      {"compound": "C[C@@H]1O[C@@H](n2cc(F)c(=O)[nH]c2=O)[C@H](O)[C@@H]1O", "activity, negative = inhibition": "-13.4% (inactive)"},
      {"compound": "Cc1ccc(CNC(=O)Cc2csc(Nc3nc(=S)[nH]c4ccccc34)n2)cc1", "AC50": "2.24 µM (active)"},
      {"compound": "COc1cc(O)c2c(O)c3c(c4c2c1[C@@]1(C4)C(C)=CCCC1(C)C)[C@H](O)[C@@]1(O)CC(=O)C(C(N)=O)=C(O)[C@]1(O)C3=O", "AC50": "2.51 µM (active)"},
      {"compound": "Cn1c(N)c(C(=O)CSc2ccc3c(c2)OCCO3)c(=O)n(C)c1=O", "AC50": "5.62 µM (active)"},
      {"compound": "O=C1c2c(O)cc(O)cc2O[C@@H](c2ccc(O)c(O)c2)[C@H]1O", "AC50": "inactive"},
      {"compound": "CCS(=O)(=O)N1CCC(C(=O)NCCN2CCN(Cc3ccccc3)CC2)CC1", "activity, negative = inhibition": "-5.92% (inactive)"},
      {"compound": "CN1CCN(/C=N/C2=C(C#N)C(c3ccccc3)C3=C(CC(C)(C)CC3=O)O2)CC1", "note": "(stereo not drawn)", "AC50": "20 µM (active)"},
      {"compound": "COc1ccc(NC(=O)N2CCCC3(CCN(C(=O)c4c(C)noc4C)CC3)C2)cc1", "activity, negative = inhibition": "6.8% (inactive)"},
      {"compound": "Cc1cc2nc(SCCOC(=O)Nc3ccc(Cl)cc3)nc(C)c2cc1C", "AC50": "0.794 µM (active)"},
      {"compound": "CC(C)CO/N=C1/C[C@@H](O)[C@@H](O)[C@@H]2[C@@H]3C(=O)N(C[C@@H]4CCCO4)C(=O)[C@H]3CC[C@@H]12", "activity, negative = inhibition": "-18.3% [at 11.4 µM] (inactive)"},
      {"compound": "CC(C)(C)C1CCC(OCC(O)CN2CCN(c3ccccc3)CC2)CC1", "note": "(stereo not drawn)", "activity, negative = inhibition": "-16.8% (inactive)"},
      {"compound": "Cc1ccccc1NS(=O)(=O)c1cc(C(=O)Nc2cccc(N(C)S(C)(=O)=O)c2)ccc1C", "AC50": "3.55 µM (active)"},
      {"compound": "COc1ccc(C2=C(C#N)C(=O)OC2)cc1", "activity, negative = inhibition": "-21.4% (inactive)"},
      {"compound": "Nc1nc(N)[n+]([O-])c(N)c1NCO", "activity, negative = inhibition": "33.1% [at 11.4 µM] (inactive)"},
      {"compound": "COc1ccc(CCNC(=O)c2ccccc2NC(=O)c2ccco2)cc1OC", "AC50": "11.2 µM (active)"},
      {"compound": "CC(C)C(O)(C#CCN1CCCC1)c1ccccc1", "note": "(stereo not drawn)", "AC50": "10 µM (active)"},
      {"compound": "Clc1ccccc1-c1nc(-c2ccncc2)no1", "AC50": "0.0631 µM (active)"},
      {"compound": "FC(F)(F)c1ccc(N2CCOCC2)c(Nc2nc3ccccc3n3cnnc23)c1", "AC50": "3.55 µM (active)"},
      {"compound": "OCCN=c1cc(-c2ccccc2)oc2ccc(Cl)cc12", "AC50": "1.58 µM (active)"},
      {"compound": "CN(C)c1ccnc(-c2cccc(NS(C)(=O)=O)c2)n1", "activity, negative = inhibition": "20.5% (inactive)"},
      {"compound": "O=c1c([N+](=O)[O-])cc(C(F)(F)F)cn1Cc1c(Cl)cccc1Cl", "AC50": "7.08 µM (active)"},
      {"compound": "NC(Cc1ccccc1)=NCC(=O)O", "activity, negative = inhibition": "18.2% [at 11.4 µM] (inactive)"},
      {"compound": "COC(=O)C/C=C\\[C@H](C)[C@@H](OC)c1ccccc1Br", "activity, negative = inhibition": "-6.61% [at 11.4 µM] (inactive)"}
    ]}
  ]
}
